# Screening results from PubChem BioAssay.
# Only some compounds are listed: those with a hit (about 5.7% of all), similar ones and a draw of the others.
# Gal4-VP16 FLuc = Gal4-VP16 reporter inhibition counter-screen | actives 3.5% (n = 310,000) | Potency, µM (doses to about 53.6 µM), inactives show at the top dose activity, negative = inhibition, usual class: inhibitors | Drosophila S2 Gal4-VP16 UAS-luciferase, luminescence, 20 h | AID 2546;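 also: Gal4-VP16 expression switched on by copper sulfate through the metallothionein promoter; nearly all actives have a fitted effect of over 50% in size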
# NPSR antag = antagonists of human neuropeptide S receptor cAMP signaling. CHO-NPSR cells, cAMP TR-FRET, antagonist mode. Potency, µM (series often up to 38.3 µM), inactives show at the highest dose activity change, negative = inhibition, hits mostly inhibitors. actives 1% (n = 220,000); also: nearly all actives have a fitted effect of over 50% in size
# B2AR arrestin = recruits beta-arrestin to the human beta2-adrenergic receptor | actives 0.02% (n = 330,000) | P07550 | beta-arrestin recruitment to beta2AR, cell-based reporter | AID 492947 | Potency, µM (titrated, usually from 46.1 µM), for inactives: at the top dose activation, actives largely listed as activators;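 also: 0% = DMSO controls and full agonism = EC100 isoproterenol or metaproterenol; nearly all actives have a fitted effect of over 65% in size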
# Target sequence (P07550 whole entry, looked up): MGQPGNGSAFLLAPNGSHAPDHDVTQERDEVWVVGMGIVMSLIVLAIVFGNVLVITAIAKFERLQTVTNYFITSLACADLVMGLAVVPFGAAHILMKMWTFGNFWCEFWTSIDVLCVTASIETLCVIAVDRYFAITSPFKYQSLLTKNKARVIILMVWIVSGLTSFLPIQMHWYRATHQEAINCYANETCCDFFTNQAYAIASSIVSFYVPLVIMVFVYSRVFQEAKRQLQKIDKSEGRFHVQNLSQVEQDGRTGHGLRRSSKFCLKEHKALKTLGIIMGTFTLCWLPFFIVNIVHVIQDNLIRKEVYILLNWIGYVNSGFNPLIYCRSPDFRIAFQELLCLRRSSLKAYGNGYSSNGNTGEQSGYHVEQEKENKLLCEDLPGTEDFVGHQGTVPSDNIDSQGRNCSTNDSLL
# RORgamma inh = inhibitors of mouse ROR gamma transcriptional activity; P51450; Drosophila S2 Gal4-RORgamma UAS-luciferase reporter, 20 h; actives 5.4% (n = 310,000); AID 2551; Potency, µM (titrated, usually from 53.6 µM), without a hit: top-dose activity change, negative = inhibition, usual class: inhibitors; also: nearly all actives have a fitted effect of over 60% in size
#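 Read-out: Photinus luciferase luminescence; inhibitors lower reporter signal. Insect Schneider cells with Gal4-ROR gamma fusion under metallothionein promoter, UAS reporter; 700 uM final copper sulfate induction, 20 hr, ambient temperature.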
# Numbers without * were called inactive; u = inconclusive; x = not tested or not shown; [ ] = dose if it differs, or a comment. Calls follow the shape of the dose curve; as a rule, active = well fitted curve in the direction sought with a large enough effect; inconclusive = small, poorly fitted or top-dose-only effect, or another doubt; inactive = no such curve, though single readings can be large; an effect the other way counts as inactive or inconclusive. Unless noted, % is scaled to controls: 0 for no effect and ±100 for the full control effect; potency is read from the fitted curve at half-maximal effect.
SMILES,Gal4-VP16 FLuc,NPSR antag,B2AR arrestin,RORgamma inh
O=C(CNC(=S)NC(=O)c1ccco1)c1ccccc1,-9.0%,-3.6%[46.1 µM],0.2%,u
O=C(NC(=S)NN1CCCCC1c1cccnc1)c1ccc(Br)cc1 (stereo not drawn),1.41µM*,2.7%,-0.4%,1.12µM*
Cc1ccc(CNC(=O)CCCN2C(=S)NC(C)(C)CC2C)cc1 (stereo not drawn),4.7%,3.7%,0.2%,u
Cc1nnc(NC(=O)CSc2ccccc2N)s1,-5.6%,x,-0.6%,-10.0%
CCCC[C@@H]1C=C(C(=O)O)[C@H](c2ccc(Br)cc2)N1S(=O)(=O)c1ccc(C)cc1,x,x,-0.4%,x
O=C1c2cccc3cccc(c23)C(=O)N1OS(=O)(=O)c1ccccc1,-11.5%,-16.8%[46.1 µM],-0.1%,-20.5%
CCOC(=O)CN(C)C(=O)C1CC(CO[Si](C)(C)C(C)(C)C)=CN1C(=O)OC(C)(C)C (stereo not drawn),8.9%,x,x,16.0%
CCOC(=O)c1c(-c2ccccc2)csc1NC(=O)CCN1C(=O)c2ccccc2C1=O,-5.0%,-13.8%,0.3%,24.9%
Cc1ccc(C(=O)NC(=S)/C=C2\N(C)c3ccccc3C2(C)C)cc1,5.62µM*,-17.9%,-0.2%,7.08µM*
Cc1nc2cnc(N3CCN(C)CC3)nc2n(C2CC2)c1=O,8.2%,x,x,-4.0%
C[N+](C)(C)CCOP(=O)([O-])OP(=O)(O)OCC1OC(n2ccc(N)nc2=O)C(O)C1O (stereo not drawn),-5.9%,x,x,11.6%
O=C(O)/C=C\c1ccc(Cn2ccnc2)cc1,-6.1%[17 µM],x,x,2.9%[2.98 µM]
CCCOc1ccc(N2C(=O)CC(N(CCc3ccccc3)C(=O)c3ccccc3)C2=O)cc1 (stereo not drawn),-6.7%,-11.1%,-0.4%,2.4%
CC(=O)/C=C1/C(=O)Nc2ccccc21,7.08µM*,6.0%,3.1%,3.55µM*
Cc1ccccc1CSCCNC(=S)Nc1ccccc1,7.08µM*,-23.1%,0.0%,2.24µM*
c1ccc(CN2C3=NCCN3c3ccccc32)cc1,-5.3%,18.9%,-0.8%,-21.7%
Cc1noc(C)c1C(=O)N1CCC2(CCN(Cc3ccccc3)CC2)CC1,5.4%,x,x,-20.6%
CC(=O)N1CCC2(CCCN(c3ccccn3)C2)CC1,7.5%,x,x,-11.4%
COc1cccc(NC(=O)CSc2nnc(-c3ccc(C)cc3)o2)c1,12.6µM*,-5.3%[46.1 µM],0.0%,u
Cc1ccccc1OCC(=O)Nc1ccc(Cc2ccncc2)cc1,10µM*,-21.9%,0.2%,u
C/C(=N\NC(=S)NCCc1ccccc1)c1ccc(C)cc1,5.01µM*,u,12.1%,2.82µM*
O=C(NCc1ccccn1)c1ccc(/C=N/O)nc1,-10.4%,2.4%[46.1 µM],-0.8%,-6.5%
CCC/C=N/NC(=O)c1cc(Br)ccc1O,u,12.2%,-0.7%,11.2µM*
O=c1c2c3n(c(=S)nc2[nH]n1-c1ccccc1)CCCCC3,u,-22.5%[46.1 µM],-0.7%,12.6µM*
Cc1cccc(CC2CC(=O)N(c3nc4ccccc4s3)C2=O)c1 (stereo not drawn),4.6%,-32.3%,-0.1%,33.2%
SMILES,Gal4-VP16 FLuc,NPSR antag,B2AR arrestin,RORgamma inh
O=C(O)Cn1c2ccccc2c2n[nH]c(=S)nc21,8.6%,x,-1.0%,-34.9%[1.91 µM]
O=C(COc1ccccc1Cl)NC(=S)Nc1ccccc1N1CCCC1,7.94µM*,x,-0.4%,5.62µM*
CCOC(=O)C1CCCN(S(=O)(=O)c2cnc(Cl)c(Br)c2)C1 (stereo not drawn),-14.4%,x,-0.3%,-41.6%
CCOC(=O)c1c(-c2cccc([N+](=O)[O-])c2)csc1NC(=O)C1CC1,u,-27.9%[46.1 µM],-0.6%,u
Cc1cccc(N2C(=O)CC(Cn3nc(C)cc3C)C2=O)c1 (stereo not drawn),2.8%,9.4%,-0.1%,-0.8%
COC(=O)N1CCC2(CCCN(C(=O)Nc3ccccc3)C2)CC1,-1.0%,x,x,16.0%
COc1ccc(Cc2[nH]n3c(=O)cc(C(C)C)nc3c2-c2ccccc2)cc1,10µM*,-15.6%,-0.5%,3.55µM*
C/C(=N\NC(=S)Nc1ccc(C)c(C)c1)c1ccc(N2CCOCC2)cc1,u,u,-0.1%,14.1µM*
COc1cccc(NC(=S)Nc2ccc(O)cc2)c1,6.7%,8.3%,-0.2%,-29.4%
CCCC(=O)NC(c1ccco1)c1cc(Cl)c2cccnc2c1O (stereo not drawn),3.55µM*,-27.4%[46.1 µM],-0.7%,3.98µM*
CCc1cc(C(=O)NNC(=S)NCC2CCCO2)cs1 (stereo not drawn),-4.7%,1.4%[46.1 µM],0.1%,15.8µM*
COc1ccc(N(C)S(=O)(=O)c2cccc(C(=O)Nc3nc4ccccc4[nH]3)c2)cc1,11.2µM*,-38.8%,0.2%,3.98µM*
Cc1ccc(-c2cn3c(=O)cc(C)[nH]c3n2)cc1,7.94µM*,-13.1%[46.1 µM],0.0%,7.94µM*
O=C(CSc1nc2ccccc2s1)NNC(=S)Nc1ccccc1,4.47µM*,11.4%,-1.0%,1µM*
CCc1nc2sc3ccccc3c(=O)c2c(=O)n1Cc1ccco1,-12.2%,-22.2%[46.1 µM],-1.3%,-24.7%
COc1ccc2[nH]cc(CCNC(=O)Nc3ccccc3)c2c1,-11.8%,x,0.3%,5.4%
O=C(Oc1ccccc1)N1CCC2(CC1)CCN(c1ccncc1)CC2,-10.3%,x,x,-10.8%
Cc1onc(-c2ccccc2)c1C(=O)NNC(=S)NC(=O)/C=C/c1ccccc1,u,2.2%,-0.3%,5.62µM*
CCN(CC(=O)NC(C)(C)C)Cc1nc2c(Br)cc(Br)cc2c(=O)[nH]1,3.16µM*,31.7%,-0.7%,0.708µM*
CC1(C)OC(c2ccccc2)=C/C(=C\C=N\NC(=O)c2ccncc2)O1,0.562µM*,-15.9%,0.2%,0.398µM*
COc1ccc(CNC(=O)COC(=O)c2ccc(Br)o2)cc1,x,x,-0.2%,x
CCN(Cc1cc(=O)[nH]c2ccccc12)C(=O)c1ccc(C)cc1,2.0%,22.0%,6.9%,16.9%
N#C/C(=C\C=C\c1ccccc1[N+](=O)[O-])C(=O)NC1CCCCC1,-15.5%,u,3.0%,u
Cc1ccc(OCC(=O)Nc2ccc(O)c(C(=O)O)c2)cc1C,u,-2.6%[46.1 µM],0.0%,-53.8%
S=c1[nH]nc(-c2ccco2)n1/N=C/c1ccc(Cl)c(Cl)c1,5.62µM*,6.4%[46.1 µM],-0.9%,5.62µM*
SMILES,Gal4-VP16 FLuc,NPSR antag,B2AR arrestin,RORgamma inh
Nn1c(SCc2ccc(F)cc2)nnc1-c1ccncc1,3.1%,53.3%,-0.4%,2.6%
O=S1(=O)C2CC3C=CC2(CN1Cc1ccccc1)O3 (stereo not drawn),6.2%,x,x,17.3%
Cc1ccc(CCNC(=O)Cc2ccc(NC3=NC4CS(=O)(=O)CC4S3)cc2)cc1 (stereo not drawn),0.2%,x,-0.1%,-11.2%
CN(C)S(=O)(=O)c1ccc(-c2csc(N/N=C/c3ccc(O)cc3)n2)cc1,u,12.6µM*,-1.2%,-20.5%
NC(=S)N/N=C/c1ccc(OC(=O)c2cccnc2)cc1,9.2%,x,0.1%,-42.5%
COc1ccc(OC)c(C(=O)/C=C/c2ccccc2C(F)(F)F)c1,u,u,-0.3%,12.6µM*
